Sampled rows, rich in hits. Any-hit rate of the full collection: about 0.28%.
NPYLR7 agonist: agonists of mosquito NPYLR7 receptor, primary screen, cell-based, Aedes aegypti, calcium fluorescence, mosquito biting behavior | HEK293T NPYLR7/Galpha15, GCaMP6s calcium fluorescence | 270,000 tested, 0.15% active | activation, % at 10 µM | AID 1259423, 2018 | Aedes aegypti neuropeptide Y-like receptor 7 (NPYLR7); in the data active means activation above about 40%
hcGAS inh: Primary biochemical luminescence assay for human cyclic GMP-AMP synthase inhibitors; Q8N884; recombinant h-cGAS, ATP depletion, Kinase-Glo luminescence; inhibition, % at 12.5 µM; 290,000 tested, 0.081% active; AID 1259398, 2018
mcGAS inh: cyclic GMP-AMP synthase inhibitors, mouse, primary biochemical chemiluminescence; Q8C6L5; recombinant cGAS, Kinase-Glo ATP depletion luminescence; inhibition, % at 12.5 µM; 160,000 tested, 0.15% active
Target sequence (Q8C6L5 whole entry, looked up): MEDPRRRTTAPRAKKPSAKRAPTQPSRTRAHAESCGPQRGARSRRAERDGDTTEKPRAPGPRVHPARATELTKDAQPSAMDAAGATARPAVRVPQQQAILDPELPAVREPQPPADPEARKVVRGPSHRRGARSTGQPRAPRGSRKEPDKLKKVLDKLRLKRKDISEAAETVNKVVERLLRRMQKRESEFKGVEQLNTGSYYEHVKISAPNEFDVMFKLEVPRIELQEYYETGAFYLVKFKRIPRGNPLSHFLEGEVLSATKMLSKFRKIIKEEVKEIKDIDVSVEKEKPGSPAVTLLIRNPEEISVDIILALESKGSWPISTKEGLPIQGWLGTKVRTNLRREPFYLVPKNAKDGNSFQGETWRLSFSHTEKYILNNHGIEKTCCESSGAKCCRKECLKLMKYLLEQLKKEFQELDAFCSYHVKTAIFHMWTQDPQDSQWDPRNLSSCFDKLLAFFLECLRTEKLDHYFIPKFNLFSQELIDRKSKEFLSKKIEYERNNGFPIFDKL
Hits are given with their value; n = inactive; x = not tested or not shown. Unless noted, no stated cut-off is given here; in the data, active means inhibition above about 40%; inactive means the rest.

SMILES | NPYLR7 agonist | hcGAS inh | mcGAS inh
O=C(NCC1CN2CCN1CC2)c1cc(Cl)sc1Cl (centres undefined) | n | n | n
O=C1NC(=O)N(Cc2ccccc2)C(=O)/C1=C\c1ccco1 | n | n | 44
CC(C)(C)c1nn(-c2cccc(Cl)c2)c2c1C(c1ccsc1)SCC(=O)N2CC(=O)NCc1ccco1 (centres undefined) | x | n | n
O=c1cc(CN2CC=C(c3ccc(O)cc3)CC2)nc2ccc(Cl)cn12 | n | n | n
N#CC(C#N)=Cc1ccc(-c2ccccc2)cc1 | n | n | 49
CC(=O)O.CC(=O)O.[Cd] | n | 74 | x
CC1=NCCc2c1[nH]c1cc(O)ccc21 | 65 | n | n
N#CC1C(=N)Oc2c(c(=O)oc3ccccc23)C1c1cccc(F)c1 (centres undefined) | n | n | n
O=C(Nc1ccon1)c1cccn(Cc2ccccc2F)c1=O | n | n | x
O=C(c1cccs1)N1CCN2C[C@@H](c3ccccc3)[C@H](CO)[C@H]2C1 | n | n | n
COc1cccc(CC(=O)N2CCN(C(C)c3ccccc3)CC2)c1 (centres undefined) | n | n | n
Cc1cc2nc(N3CCNCC3)sc2cc1C | n | n | x
CN1CC2(CCCN(Cc3cc(-c4ccccn4)no3)C2)OC1=O (centres undefined) | n | n | x
CCCC1=C(C(=O)OCC)C2(C(=O)Nc3ccccc32)C(C(=O)OC(C)C)C(=N)O1 (centres undefined) | n | n | n
CC[C@@]1(O)C[C@H](O[C@H]2C[C@H](N(C)C)[C@H](O)[C@H](C)O2)c2c(cc3c(c2O)C(=O)c2c(O)cccc2C3=O)[C@H]1C(=O)OC | n | 72 | x
O=C1OC2(c3cc(Br)c(O)cc3Oc3c2cc(Br)c(O)[c]3[Hg])c2ccccc21 (centres undefined) | 98 | n | n
Cc1cc(C)cc(N2C(=O)NC(=O)/C(=C\c3ccco3)C2=O)c1 | n | n | n
CC(Cc1ccccc1F)NC(=O)CCNC(=O)OC(C)(C)C (centres undefined) | n | n | n
O=C1C=C2C(=CCOC2O)O1 (centres undefined) | x | 88 | 106
CCc1ccccc1NC(=O)c1cccn(Cc2cccc(F)c2)c1=O | n | n | x
CC(C)(C)NC1=NC2CCN(C2)C12CCNCC2 (centres undefined) | x | n | n
O=C(Cc1ccc(F)cc1)N1CCC(C(=O)O)(c2ccccc2)CC1 | n | n | x
O=[N+]([O-])c1c(Cl)ccc2c1no[n+]2[O-] | n | 61 | 93
NC(=O)OC(c1ccccc1)C(Cl)(Cl)Cl (centres undefined) | n | n | x
CCNC(=O)[C@H]1O[C@@H](n2cnc3c(N)ncnc32)C(O)[C@H]1O (some centres undefined) | 191 | n | n
O=C1NC(=O)N(Cc2ccccc2)C(=O)C1=Cc1ccco1 | n | n | x
CC[C@@]1(O)C[C@H](O)c2c(cc3c(c2O)C(=O)c2c(O)ccc(O)c2C3=O)[C@H]1C(=O)OC | n | n | x
Cc1cnccc1NS(=O)(=O)c1ccc(C#N)c(Cl)c1 | x | n | x
N#CC(C#N)=Cc1ccc(O)cc1 | n | n | x
N#CC1C(=N)Oc2c(c(=O)oc3ccccc23)C1c1ccc([N+](=O)[O-])o1 (centres undefined) | n | n | 59

Screening data deposited in PubChem BioAssay by Fisher Drug Discovery Resource Center.
